Compound activity from PubChem.
The full list was thinned out, with hits kept by preference.
mHTT-CaM PPI inh – mutant huntingtin-calmodulin interaction inhibitors – biochemical, AlphaScreen, primary screen; P42858; AlphaScreen His-mHTT/GST-CaM binding, luminescence; AID 1671202, 2021; hit rate 3.6% among 190,000; inhibition, % at 15 µM;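 also: 0% = both proteins with DMSO and 100% = one protein alone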
Pf apPOL inh – Pf-apPOL inhibitors, biochemical, fluorescence | hit rate 0.25% among 210,000 | Recombinant Pf-apPOL, molecular beacon fluorescence, 1.5 h | Plasmodium falciparum apicoplast DNA polymerase (apPOL) | inhibition, % at 10 µM
The depositor's hits bear a star. Rule as the data show it: active = inhibition above about 50%; inactive = the rest.

Screening CN1CCCN(Cc2ccc(Br)s2)CC1 returned mHTT-CaM PPI inh -9 and Pf apPOL inh -4.
COc1ccc(N2CC(c3nnc(NC(=O)c4ccc(C)cc4)o3)CC2=O)cc1 (centres undefined) was read as mHTT-CaM PPI inh 50* and Pf apPOL inh -1.
Cn1c(=O)c2c(nc(N3CCN(c4ccccc4)CC3)n2CCSc2ncccn2)n(C)c1=O was read as mHTT-CaM PPI inh 3 and Pf apPOL inh -13.
O=[N+]([O-])c1ccc(Nc2cccc3ccccc23)c([N+](=O)[O-])c1 was read as mHTT-CaM PPI inh 9.
CN1CCN(c2c3c(c(C#N)c4nc5ccccc5n24)CCC3)CC1 was read as mHTT-CaM PPI inh -10 and Pf apPOL inh -4.
Cc1cc(C)n2nc(SC(C)C(=O)NCc3ccccc3Cl)nc2n1 (centres undefined) was read as mHTT-CaM PPI inh -1 and Pf apPOL inh 60*.
COc1ccc2nc(NC(=O)C=C(C)C)sc2c1 was read as mHTT-CaM PPI inh -5 and Pf apPOL inh -7.
CSc1ccc(CNC(=O)C2CCN(c3cncnc3N3CCCCC3)CC2)cc1 was read as mHTT-CaM PPI inh 25 and Pf apPOL inh -2.
For O=C(NC1CCCCC1)C1CCN(c2cnc(N3CCSCC3)nc2)CC1 the results were mHTT-CaM PPI inh -13 and Pf apPOL inh 2.
For O=C(NCCOc1ccc(-c2ccccn2)nn1)c1cc(Cl)ccc1Cl the results were mHTT-CaM PPI inh 100* and Pf apPOL inh 3.
OCCNc1nc(Cl)nc(Nc2ccc(I)cc2)n1 was read as mHTT-CaM PPI inh 10 and Pf apPOL inh -4.
`CC(C)CCNC(=O)c1ccc(NC(=O)C2CC2)cc1N1CCCCCC1` gave mHTT-CaM PPI inh -1 and Pf apPOL inh -1.
Screening CN(C)c1ccc(CCCNS(=O)(=O)Cc2cccc(Cl)c2)cc1 returned mHTT-CaM PPI inh 43 and Pf apPOL inh -27.
`N#CC1=C(N)Oc2n[nH]c(-c3ccc(Br)cc3)c2C1c1cn[nH]c1-c1ccc(F)cc1` (centres undefined) gave mHTT-CaM PPI inh 59* and Pf apPOL inh 0.
`Oc1ccc(Br)c(C=Nc2ccc(-c3ccc(N=Cc4cc(Br)ccc4O)cc3)cc2)c1` gave mHTT-CaM PPI inh -4.
Screening Cc1ccccc1CNC(=O)C1CCN(c2cncnc2N2CCN(C)CC2)CC1 returned mHTT-CaM PPI inh 22 and Pf apPOL inh -7.
COc1ccc(CNC(=O)c2cc3ccccn3c2)cc1 was read as mHTT-CaM PPI inh 7 and Pf apPOL inh 0.
Cc1ccc(S(=O)(=O)N(C)c2c(C)ccc(S(=O)(=O)NCc3ccco3)c2C)cc1 was read as mHTT-CaM PPI inh 2 and Pf apPOL inh -2.
Screening O=c1c(N=Cc2cccc([N+](=O)[O-])c2)cc2[nH]c3ccccc3c2n1-c1ccccc1 returned mHTT-CaM PPI inh 97* and Pf apPOL inh 4.
For O=C(O)CSc1nnc(-c2ccc(Cl)cc2)n1-c1ccccc1 the results were mHTT-CaM PPI inh -9 and Pf apPOL inh -1.
For Cc1ccccc1OCc1nc(C#N)c(NCCCn2ccnc2)o1 the results were mHTT-CaM PPI inh 8 and Pf apPOL inh -11.
For CC(C)c1ccc(NC(=O)C2CC(=O)N(c3cccc(NC(=O)C4CCC4)c3)C2)cc1 (centres undefined) the results were mHTT-CaM PPI inh 2 and Pf apPOL inh -3.
O=C(Nc1nnc2ccccn12)c1cc(F)cc(F)c1 was read as mHTT-CaM PPI inh 82* and Pf apPOL inh -11.
COc1ccc(N=Cc2cc([N+](=O)[O-])ccc2O)cc1 was read as mHTT-CaM PPI inh 11 and Pf apPOL inh -3.
`COc1ccc(-c2csc(N3CCSCC3)n2)cc1OC` gave mHTT-CaM PPI inh 2 and Pf apPOL inh -3.
Cc1sc(-c2ccn[nH]2)cc1NC(=O)c1cccc(N(C)C)c1 was read as mHTT-CaM PPI inh 87* and Pf apPOL inh -2.
CCNc1cc(N2CCC(CCC(=O)N3CCN(c4cccc(C)c4)CC3)CC2)ncn1 was read as mHTT-CaM PPI inh 36 and Pf apPOL inh -2.
CC(C)c1noc(C2CCCCN2Cc2ccc(N(C)C)cc2)n1 (centres undefined) was read as mHTT-CaM PPI inh 54* and Pf apPOL inh 4.
For Cc1oc2cc(O)ccc2c(=O)c1-c1ccccc1 the results were mHTT-CaM PPI inh -3 and Pf apPOL inh 0.
`O=C(NCc1cccc(Cl)c1)c1cn2c(n1)COCC2` gave mHTT-CaM PPI inh 10 and Pf apPOL inh 0.
`Cc1ccc(-c2nc(C(=O)NCc3ccccc3Cl)cs2)n1C` gave mHTT-CaM PPI inh 59* and Pf apPOL inh 0.
For Cc1csc(C(=O)Nc2nnc(SCC(=O)Nc3cccnc3)s2)c1 the results were mHTT-CaM PPI inh -9 and Pf apPOL inh -1.
For CC(C)Oc1ccc(C(=O)Nc2cc(-c3nc4ncccc4o3)ccc2Cl)cc1 the results were mHTT-CaM PPI inh 6 and Pf apPOL inh -7.
Screening COc1ccccc1C1CC(c2ccccc2)Nc2nc(N)nn21 (centres undefined) returned mHTT-CaM PPI inh -8 and Pf apPOL inh -1.
